Screening data from PubChem.
Sampled rows, rich in hits. Any-hit rate of the full collection: about 12%.
PLK1 PBD inh: qHTS for Inhibitors of PLK1-PDB (polo-like kinase 1 - polo-box domain): Primary Screen. Serine/threonine-protein kinase PLK1 (Homo sapiens), P53350. Plk1 PBD binding of FITC phosphopeptide, fluorescence polarization. Potency, µM, hits mostly inhibitors. actives 2.8% (n = 360,000). AID 720504, 2013; further: series mostly up to about 57 µM; nearly all actives have a fitted effect of over 65% in size
RORg inh: qHTS for inhibitors of ROR gamma transcriptional activity. Drosophila S2 Gal4-RORgamma UAS-luciferase reporter, 20 h. Potency, µM (top dose mostly 53.6 µM), actives largely listed as inhibitors. Nuclear receptor ROR-gamma (Mus musculus), P51450. actives 5.4% (n = 310,000); further: nearly all actives have a fitted effect of over 60% in size
Target sequence (P51450 whole entry, looked up, the tested form may be a part): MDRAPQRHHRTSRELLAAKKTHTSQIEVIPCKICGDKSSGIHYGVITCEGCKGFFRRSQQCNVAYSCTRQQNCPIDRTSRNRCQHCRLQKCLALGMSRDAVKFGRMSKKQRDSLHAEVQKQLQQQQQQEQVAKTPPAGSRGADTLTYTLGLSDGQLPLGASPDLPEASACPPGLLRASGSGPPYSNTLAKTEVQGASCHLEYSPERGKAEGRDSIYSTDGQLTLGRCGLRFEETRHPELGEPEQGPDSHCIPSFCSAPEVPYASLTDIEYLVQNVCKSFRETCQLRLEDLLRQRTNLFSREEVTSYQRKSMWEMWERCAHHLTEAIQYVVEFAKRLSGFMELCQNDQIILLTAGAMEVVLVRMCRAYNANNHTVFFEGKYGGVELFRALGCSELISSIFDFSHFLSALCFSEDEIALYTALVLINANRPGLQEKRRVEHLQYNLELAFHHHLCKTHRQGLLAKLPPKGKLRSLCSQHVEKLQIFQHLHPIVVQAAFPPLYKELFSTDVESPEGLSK
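Luciferase reporter read in Schneider cells carrying Gal4-RORγ (mouse) and UAS-Photinus luciferase; cells given compound 1 h before 700 uM copper sulfate induction, then incubated 20 h at ambient temperature.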
VP16 counter: VP16 counterscreen qHTS for inhibitors of ROR gamma transcriptional activity | Potency, µM (doses to about 53.6 µM), actives largely listed as inhibitors | actives 3.5% (n = 310,000) | Drosophila S2 Gal4-VP16 UAS-luciferase, luminescence, 20 h | AID 2546, 2010;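 further: Gal4-VP16 expression switched on by copper sulfate through the metallothionein promoter; nearly all actives have a fitted effect of over 50% in size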
ALDH1A1 inh: qHTS Assay for Inhibitors of Aldehyde Dehydrogenase 1 (ALDH1A1). Aldehyde dehydrogenase 1A1 (Homo sapiens), P00352. actives 7.3% (n = 220,000). Potency, µM (highest dose often 75.3 µM), most hits filed as inhibitors. Purified ALDH1A1, NADH fluorescence, propionaldehyde substrate; active means well fitted inhibition curve with a large enough effect, not every such curve was filed as active; inconclusive means small, poorly fitted or top-dose-only effect, or another doubt; inactive means no such curve, though single readings can be large or run the other way
Sfp PPTase inh: qHTS Assay for Inhibitors of Bacillus subtilis Sfp phosphopantetheinyl transferase (PPTase); 4'-phosphopantetheinyl transferase ffp (Bacillus subtilis), Q9F4F7; Biochemical Sfp PPTase activity, qHTS; Potency, µM, most hits filed as inhibitors; actives 3.5% (n = 310,000); AID 1490, 2009;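 further: the enzyme is Sfp with the accession as filed and its product quenches rhodamine fluorescence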
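Step 1, compound plus 15 nM Sfp-PPTase, 15 min, room temperature. Step 2, add rhodamine-CoA (5 uM) and BHQ-2-YbbR (12.5 uM). Step 3, read 525/598 nm fluorescence at 0 and 30 min.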
Of the large screens only hits and unclear results are named; the others gave an inactive call. Unless noted, the call rests on the fitted dose curve; in most records, active means well fitted curve in the direction sought with a large enough effect; inconclusive means small, poorly fitted or top-dose-only effect, or another doubt; inactive means no such curve, though single readings can be large; an effect the other way counts as inactive or inconclusive.

CC1=NN(C(=O)c2ccccc2)C(O)(c2ccc(Br)cc2)C1 (stereo not drawn)	RORg inh 7.9µM, VP16 counter inconclusive
CCc1cc(=O)oc2cc3occ(-c4ccc(OC)c(F)c4)c3cc12	RORg inh inconclusive, VP16 counter 13µM, Sfp PPTase inh 20µM
O=C(O)C(Cl)(c1ccccc1)c1ccccc1	none (no result: PLK1 PBD inh, RORg inh, VP16 counter, Sfp PPTase inh)
CC[N+]1(C)C2CCC1CC(OC(=O)[C@H]1CCC(C(=O)OC3CC4CCC(C3)[N+]4(C)CC)(c3ccccc3)c3ccccc31)C2 (stereo partly drawn)	none (no result: PLK1 PBD inh, RORg inh, VP16 counter)
COc1ccc(Oc2ncc3nc(-c4cccs4)c(=O)n(C)c3n2)cc1	ALDH1A1 inh inconclusive (no result: PLK1 PBD inh)
Cc1cc2cc(CNC(=O)c3ccco3)ccc2n1C	RORg inh inconclusive, Sfp PPTase inh 79µM (no result: ALDH1A1 inh)
Cc1ccc(C(=O)NCCn2cc(SCC(=O)N3CCOCC3)c3ccccc32)cc1	RORg inh 12.6µM
CC(=O)c1ccc(OCCCN2CCCCC2)cc1	none
CCN(CC)S(=O)(=O)c1cc(C(=O)OCC(=O)Nc2ccc(-c3nc4ccc(C)cc4s3)cc2)ccc1F	RORg inh 13µM, VP16 counter 8.9µM, ALDH1A1 inh inconclusive
O=C(/C=C/c1ccco1)NCc1ccco1	none (no result: ALDH1A1 inh)
COc1ccc(NC(=S)Nc2cnc3ccccc3c2)c(OC)c1	RORg inh 11µM, ALDH1A1 inh inconclusive
CSc1nnc(-c2ccccc2SC)o1	PLK1 PBD inh 30µM, Sfp PPTase inh inconclusive
CSc1ncccc1C(=O)Nc1ccc(S(=O)(=O)Nc2nccs2)cc1	ALDH1A1 inh inconclusive
CC(C)c1ccc(S(=O)(=O)/N=C2/C=CC(=O)c3ccccc32)cc1	RORg inh inconclusive, VP16 counter 18µM, ALDH1A1 inh 25µM, Sfp PPTase inh inconclusive (no result: PLK1 PBD inh)
Cn1c(CCc2nc3ccccc3[nH]2)nnc1SCC#N	PLK1 PBD inh 19µM, RORg inh 14µM, VP16 counter inconclusive, ALDH1A1 inh inconclusive
Cc1ccccc1Cn1c(CN2CCc3ccccc3C2)nc2c1c(=O)n(C)c(=O)n2C	PLK1 PBD inh inconclusive, ALDH1A1 inh 32µM
CC(=O)NC(=S)Nc1ccc(NC(=O)c2cccs2)cc1	none
C=CCn1c(Cc2cccs2)nnc1SCC(=O)Nc1ccc(OC)cc1	VP16 counter inconclusive
Cc1nc(Cl)c2c(n1)NC1=C(O2)C(=O)CCC1	PLK1 PBD inh 21µM
Cc1ccccc1CN1CCN(C(=O)CC(C)C)CC1	Sfp PPTase inh 79.4µM (no result: ALDH1A1 inh)
CCOC(=O)c1c(NC(=O)Cn2cnc([N+](=O)[O-])n2)sc2c1CCCC2	PLK1 PBD inh inconclusive, ALDH1A1 inh inconclusive
O=c1c2ccccc2nc(SCc2ccccc2)n1Cc1ccco1	ALDH1A1 inh 20µM
CC(=O)NCCNc1ncncc1-c1ccc(N(C)C)cc1	RORg inh inconclusive, ALDH1A1 inh inconclusive, Sfp PPTase inh inconclusive (no result: PLK1 PBD inh)
Cc1ccc(S(=O)(=O)N2C[C@H]3C(=O)C[C@@H](c4ccccc4)N(S(C)(=O)=O)[C@H]3C[C@H]2c2ccccc2)cc1	none (no result: RORg inh, VP16 counter, ALDH1A1 inh, Sfp PPTase inh)
CC(=O)Nc1ccc(S(=O)(=O)N2CCN(CC3CC4C=CC3C4)CC2)cc1 (stereo not drawn)	ALDH1A1 inh 4.47µM, Sfp PPTase inh inconclusive
N#CCSc1nc2c(cc1C#N)CCCC2	Sfp PPTase inh inconclusive
CC(C)(C)NC[C@@H](O)COc1nsnc1N1CCOCC1	none (no result: PLK1 PBD inh)
Cc1cccc(N2CCN(S(=O)(=O)c3ccc4c(c3)NC(=O)CS4)CC2)c1C	PLK1 PBD inh 26.7µM (no result: ALDH1A1 inh)
O=[N+]([O-])c1ccccc1S(=O)(=O)N1CCN(CC2CC3C=CC2C3)CC1 (stereo not drawn)	ALDH1A1 inh 14.1µM
CC1CCCN(C(=O)c2ccncc2)C1 (stereo not drawn)	none
COc1ccccc1CN1C(=O)C(C)ON=C1c1ccccc1F (stereo not drawn)	none (no result: RORg inh, VP16 counter, ALDH1A1 inh, Sfp PPTase inh)
Cc1cc(Br)c(OCc2ccc(C(=O)N/N=C3\CC4CC=CC34)cc2)c(Br)c1 (stereo not drawn)	RORg inh 7.9µM, VP16 counter inconclusive, ALDH1A1 inh 8.9µM
CC(C(=O)C12CC3CC(CC(C3)C1)C2)N1CCOCC1 (stereo not drawn)	PLK1 PBD inh 21µM (no result: ALDH1A1 inh)
CC(C)NC(=S)N/N=C/C1=CCC2CC1C2(C)C (stereo not drawn)	RORg inh 0.79µM, VP16 counter 1.8µM
CC1(Cc2ccc3ccccc3n2)C(=O)Nc2ccc(OC(F)(F)F)cc21 (stereo not drawn)	none (no result: RORg inh, VP16 counter, ALDH1A1 inh, Sfp PPTase inh)
CC1CCC2C(=O)N3C(CCC(C)[C@@H]3c3cccc(N4CCOCC4)c3)C(=O)N2C1c1cccc(Br)c1 (stereo partly drawn)	none (no result: PLK1 PBD inh)
CN(C(=O)CN1CCN(c2cc(-c3cccc4oc5ccccc5c34)ncn2)CC1)c1ccccc1	none (no result: RORg inh, VP16 counter, ALDH1A1 inh, Sfp PPTase inh)
CCCn1nnnc1NC(=O)COc1ccc(Cl)c(C)c1	RORg inh 5µM, VP16 counter 4.5µM
O=Cc1c(-c2ccc(Cl)cc2)oc2ccc(O)cc12	none (no result: RORg inh, VP16 counter, ALDH1A1 inh, Sfp PPTase inh)
On1onc2c3cc(-c4ccccc4)nc3ccc21	RORg inh 7.9µM, VP16 counter 10µM, ALDH1A1 inh 18µM
CCOc1ccc(NC(=O)Nc2nnc(CC)s2)cc1	ALDH1A1 inh inconclusive
c1c2c(cc3sc(N4CCOCC4)nc13)OCO2	PLK1 PBD inh 26.7µM, RORg inh inconclusive, VP16 counter inconclusive, ALDH1A1 inh 10µM, Sfp PPTase inh 35.5µM
O=C(c1ccco1)N1CCC2(CC1)CCN(c1ccncc1)CC2	ALDH1A1 inh 7.1µM (no result: PLK1 PBD inh)
N#CCN(CC#N)C(=O)C1c2ccccc2Oc2ccccc21	PLK1 PBD inh 23.8µM (no result: RORg inh, VP16 counter, ALDH1A1 inh)
Cc1c(CCO)c(=O)[nH]n1C(=O)c1ccc(F)cc1	RORg inh 10µM, VP16 counter 11µM
CCOc1ccc(N(C)S(=O)(=O)c2ccc(C)c(C(=O)NCCc3ccc(OC)cc3)c2)cc1	none (no result: RORg inh, VP16 counter, ALDH1A1 inh, Sfp PPTase inh)
CCCC(=O)N1CCC1(C)C(=O)Nc1ncc(C(=O)OC)s1 (stereo not drawn)	none (no result: RORg inh, VP16 counter, ALDH1A1 inh, Sfp PPTase inh)
CCOC(=O)c1sc(NC(=O)c2cccc(S(=O)(=O)N3CCc4ccccc43)c2)c(C#N)c1C	PLK1 PBD inh inconclusive, RORg inh inconclusive, VP16 counter 5.6µM (no result: ALDH1A1 inh)
Cn1c(=O)n(C)c2cc(NC(=O)CSc3ccccc3)ccc21	PLK1 PBD inh inconclusive (no result: ALDH1A1 inh)
